# Laboratory results as given in PubChem BioAssay (NCI).
# The panel holds about 83,000 compounds, 20% with a hit somewhere; the sample as a whole holds those more often.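 Method: cells in 96-well plates; compound added at one concentration; 48 h incubation; percent growth measured; values under 10 scored active.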 Unmarked numbers belong to inactive results. Active and inactive are the calls of the source.
# Test system: OVCAR-3 ovarian
# Experiment: NCI-60 one-dose screen, 48 h (100 = growth as untreated, 0 = no growth, -100 = all killed)
# Details: 10 µM unless noted
row,SMILES,growth
1,CCC(CC)N1C(=O)/C(=c2\sc3n(c2=O)C2C(NN=3)N(CC)C(=O)N2CC)c2ccccc21 (centres undefined),7.62% (active)
2,COc1ccc(-c2nnc(SCc3ccc(O)c4ncccc34)n2-c2ccccc2)cc1,8.67% (active)
3,C=C(C)[C@@H]1CC[C@]2(C(=O)NCCCN(CCC#N)CCC#N)CC[C@]3(C)[C@H](CC[C@@H]4[C@@]5(C)CCC(=O)C(C)(C)[C@@H]5CC[C@]43C)[C@@H]12,118%
4,O=C(COc1ccc(C2SCC(=O)N2c2ccc(F)cc2)cc1)c1ccccc1 (centres undefined),114%
5,NCCN1CCN(c2nc(-c3ccccc3)nc3nc(-c4ccccc4)oc23)CC1,-78.6% (active)
6,Cc1ccc(NC(=O)c2cccc(CN3CCN(C)CC3)c2)cc1Oc1ccc(-c2[nH]nc3ncnc(N)c23)cc1,79.6%

# Test system: HS 578T breast
# Experiment: as above
# Details: 10 µM unless noted
row,SMILES,growth
1,C=C1C(=O)O[C@@H]2C[C@@H](C)[C@H](OC)CC(=O)[C@](C)(OC(C)=O)C[C@H](OC(=O)/C(C)=C\C)[C@@H]12,103%
2,O=C1[C@H]2Cc3c([nH]c4ccccc34)[C@@H](c3ccc(Cl)cc3)N2C(=O)CN1C1CCN(Cc2c(Cl)cccc2Cl)CC1,88.2%
3,COc1ccc(Cn2cc3c(c2-c2ccccc2)CCCc2cnoc2-3)cc1,64.9%
4,COc1ccc(-c2oc3cc(O)cc(O)c3c(=O)c2OC)cc1O,11.2%
5,N/C(=N\OC(=O)CSc1nc2ccccc2s1)c1ccc2ccccc2c1,105%
6,CCOC(=O)C1=C(C)Nc2nc3ccccc3n2C1c1ccccc1 (centres undefined),97.7%
7,CS(=O)(=O)c1ccc(-c2nn(-c3ccccc3)cc2/C=N/NC(=O)c2ccncc2)cc1,108%
8,Cc1cc(O)c2c(c1)C(=O)C(c1c(C)cc3c(c1O)C(=O)C=CC3=O)=CC2=O,102%
9,N#Cc1c(NC(=O)c2ccccc2C(F)(F)F)sc2c1CCC(=O)C2,30.4%
10,CCOC(=O)C1=C(C)N=C2Sc3ccccc3N2C1c1ccccc1 (centres undefined),93.5%
11,CN(C)c1ncc(/C=C2\SC(=S)N(Cc3ccccc3Cl)C2=O)s1,101%
12,CCN1C(=O)N(CC)C2SC(N/N=C/c3ccc(OC)cc3)=NC21 (centres undefined),31.9%
13,O=C1[C@@H]2Cc3c([nH]c4ccccc34)[C@H](c3c(Cl)cccc3Cl)N2C(=O)CN1C1CCN(Cc2c(F)cccc2F)CC1,44.7%
14,CC1OC(O[C@@H]2[C@H](O)C(CO)OC(O[C@H]3COC(O[C@H]4CC[C@]5(C)[C@H]6CC[C@]78OC[C@@]9(CC[C@](C)(C=O)C[C@H]97)C(=O)C[C@@]8(C)[C@]6(C)CC[C@H]5C4(C)C)[C@@H](O)[C@@H]3O)[C@H]2OC2OC[C@@H](O)[C@@H](O)[C@@H]2O)[C@@H](O)[C@@H](O)[C@H]1O (some centres undefined),103%
15,CC(=O)NC(C)(C)C(=O)N1CCC[C@H]1C(=O)NC(C)(C)C(=O)N[C@@H](C)C(=O)NC(C)(C)C(=O)NC(C)(C)C(=O)N[C@@H](CCC(N)=O)C(=O)NC(C)(C)C(=O)N[C@H](C(=O)NC(C)(C)C(=O)NCC(=O)N[C@@H](CC(C)C)C(=O)NC(C)(C)C(=O)N1CCC[C@H]1C(=O)N[C@H](C(=O)NC(C)(C)C(=O)NC(C)(C)C(=O)N[C@@H](CCC(N)=O)C(=O)N[C@@H](CCC(N)=O)C(=O)N[C@H](CO)Cc1ccccc1)C(C)C)C(C)C,46% [4.25 µM]
16,CC1(C)CC[C@]2(C(=O)O)CC[C@]3(C)C(=CCC4[C@@]5(C)C[C@@H](O)[C@@H]6OC(c7cccc([N+](=O)[O-])c7)OC[C@@]6(C)C5CC[C@]43C)C2C1 (some centres undefined),94.1%
17,Oc1ccccc1-c1nnc(SCc2ccc(O)c3ncccc23)n1-c1ccccc1,21.3%
18,O=c1c2c(O)cccc2oc2c3c(cc(O)c12)O[C@H]1OC=C[C@@H]31,94.9%
19,O=C(CN1C(=O)S/C(=C\c2ccccc2)C1=O)Nc1ccc(C(=O)/C=C/c2cc3ccccc3nc2Cl)cc1,96.1%

row,SMILES,growth
1,O=C(/C=C/c1cccc(O)c1)c1ccc(O)cc1,101%
2,ClC(Cl)c1nc(-c2cccs2)n2nc(-c3ccccc3)cc2n1,-21.1% (active)
3,CC1OC(O[C@@H]2C(O)C(CO)OC(O[C@H]3COC(O[C@H]4CC[C@]5(C)[C@H]6CC[C@]78OC[C@@]9(CC[C@](C)(C=O)C[C@H]97)[C@H](O)C[C@@]8(C)[C@]6(C)CC[C@H]5C4(C)C)[C@@H](OC4OC(CO)[C@@H](O)[C@@H](O)[C@@H]4O)[C@@H]3O)[C@H]2OC2OC[C@@H](O)[C@@H](O)[C@@H]2O)[C@@H](O)[C@@H](O)[C@H]1O (some centres undefined),-36.9% (active)
4,O=C(CCCCCCN1CC(=O)N2[C@@H](c3cc(F)cc(F)c3)c3[nH]c4ccccc4c3C[C@H]2C1=O)NO,61.6%
5,N=c1c2cc(-c3ccccc3)oc2ncn1/N=C/c1ccccc1,91.3%
6,COc1cc(CNC(=O)/C=C/c2ccccc2)ccc1OCC(=O)NO,109%
7,C=C(C)[C@@H]1CC[C@]2(COS(C)(=O)=O)CC[C@]3(C)[C@H](CC[C@@H]4[C@@]5(C)CCCNC(C)(C)[C@@H]5CC[C@]43C)[C@@H]12,91.4%
8,C#CCOc1ccc(C(Nc2cc(Cl)ccc2Cl)c2nnnn2C2CCCCC2)cc1 (centres undefined),87.4%
9,Oc1ccc(CSc2nnc(-c3cnccn3)n2-c2ccccc2)c2cccnc12,29.4%
10,O=C(COc1ccc(C2SCC(=O)N2c2ccccc2)cc1)c1ccccc1 (centres undefined),94.1%
11,c1ccc(-c2c(-c3ccccc3)[n+](Cc3ccc4ccccc4c3)c(-c3ccccc3)n2Cc2ccc3ccccc3c2)cc1,-50.4% (active)
12,O=C1[C@H]2Cc3c([nH]c4ccccc34)[C@H](c3ccc(Cl)cc3)N2C(=O)CN1C1CCN(Cc2c(Cl)cccc2Cl)CC1,75.6%
13,COc1ccc(/C=C/C(=O)c2nnn(-c3ccc(Br)cc3)c2C)cc1OC,92.5%
14,CCC(CC)N1C(=O)/C(=c2\sc3n(c2=O)C2C(NN=3)N(CC)C(=O)N2CC)c2ccccc21 (centres undefined),25.6%
15,COc1ccc(-c2nnc(SCc3ccc(O)c4ncccc34)n2-c2ccccc2)cc1,22.1%
16,C=C(C)[C@@H]1CC[C@]2(C(=O)NCCCN(CCC#N)CCC#N)CC[C@]3(C)[C@H](CC[C@@H]4[C@@]5(C)CCC(=O)C(C)(C)[C@@H]5CC[C@]43C)[C@@H]12,105%
17,O=C(COc1ccc(C2SCC(=O)N2c2ccc(F)cc2)cc1)c1ccccc1 (centres undefined),96.7%
18,NCCN1CCN(c2nc(-c3ccccc3)nc3nc(-c4ccccc4)oc23)CC1,100%
19,Cc1ccc(NC(=O)c2cccc(CN3CCN(C)CC3)c2)cc1Oc1ccc(-c2[nH]nc3ncnc(N)c23)cc1,64.2%
